Experimental data from ChEMBL document CHEMBL1157539, “Thousands of chemical starting points for antimalarial lead identification” (Nature, 2010).

How the values were obtained:
Format in all cases: functional
Plasmodium falciparum [1] = assay: GSK_TCMDC: Inhibition of Plasmodium falciparum 3D7 in whole red blood cells, using parasite LDH activity as an index of growth. Test compounds present at 2uM
Plasmodium falciparum [2] = assay: GSK_TCMDC: Inhibition of Plasmodium falciparum Dd2 in whole red blood cells, using parasite LDH activity as an index of growth. Test compounds present at 2uM
HepG2 = assay: GSK_TCMDC: Percent inhibition of human HepG2 cell line. Test compounds present at 10uM.

SMILES | Inhibition (Plasmodium falciparum [1]) [%] | Inhibition (Plasmodium falciparum [2]) [%] | Inhibition (HepG2) [%]
CN1CCN(Cc2cc(NC(=O)c3ccc(-c4ccc(Cl)cc4Cl)cc3)ccc2-c2ccccc2)CC1 | 95 | 21 | 52
COc1ccccc1CNC(=O)c1cc(OC)c(OC)cc1NC(=O)c1cccs1 | 88 | 71 | 12
c1ccn2c(Sc3ncnc4sccc34)ncc2c1 | 100 | 100 | 0
Cc1cccc2nc(-c3cccc(-c4cccc(NC(=O)c5cccnc5Cl)c4)c3)[nH]c12 | 97 | 32 | 0
Clc1ccc2c(NN=Cc3ccco3)ccnc2c1 | 100 | 96 | 3
CC(C)C[C@H]1c2[nH]c3ccc(Cl)cc3c2CCN1C(=O)CCc1ccccc1 | 95 | 81 | 0
Nc1cccc(CNCc2ccc(-c3ccc(-c4nc5cc(F)ccc5[nH]4)s3)cc2)c1.O=C(O)C(F)(F)F | 100 | 93 | 12
CC(=O)Nc1ccc(C(=O)NC2CCN(c3ccnc4cc(Cl)ccc34)C2)cc1.O=C(O)C(F)(F)F (stereo not drawn) | 100 | 100 | 1
O=C(/C=C/c1ccc(Cl)c(Cl)c1)N1CCC(CN2CCC(Cc3c[nH]c4ccccc34)CC2)CC1 | 98 | 13 | 24
Nc1nc2c(c(=O)[nH]1)CN(S(=O)(=O)c1ccc(C(=O)N[C@@H](CCC(=O)O)C(=O)O)cc1)CC2 | 95 | 96 | 49
O=C(NC1CC1)c1cnc(N2CCN(Cc3c(F)cccc3Cl)CC2)c(Cl)c1.O=C(O)C(F)(F)F | 93 | 93 | 0
COc1cc(Cl)c(C)cc1N(Cc1ccccc1-c1ccccc1)S(=O)(=O)c1ccc(C(F)(F)F)cc1 | 90 | 62 | 23
Cc1c[nH]c(-c2cccc(C(=O)NC3CCC(CCN4CCc5ccc(C#N)cc5CC4)CC3)c2)n1.Cl (stereo not drawn) | 100 | 69 | 23
COc1cc(NC(=O)CCCCCCCN2CCN(C)CC2)c2ncccc2c1 | 95 | 83 | 2
CCOc1cc(NCCCNc2ncc([N+](=O)[O-])cc2C)nc2ccccc12 | 84 | 64 | 10
COc1cccc(C(=O)NC(c2ccccc2OC)c2cc(Cl)c3cccnc3c2O)c1 (stereo not drawn) | 91 | 36 | 58

SMILES | Inhibition (Plasmodium falciparum [1]) [%] | Inhibition (Plasmodium falciparum [2]) [%] | Inhibition (HepG2) [%]
CNc1ccc(CNCc2ccc(-c3ccc(-c4nc5cccc(C)c5[nH]4)cc3)cc2)cc1.O=C(O)C(F)(F)F | 100 | 92 | 35
CCCCCCNC(=O)C1Cc2c([nH]c3ccc(C)cc23)C2(CCN(CCc3ccccc3)CC2)N1 (stereo not drawn) | 85 | 24 | 31
Oc1ccc(-c2ccccc2)cc1CN1CCCCCC1 | 95 | 85 | 6
O=S(=O)(c1cc(Cl)c(Cl)cc1Cl)N1CCCCC(c2ccc(C(F)(F)F)cc2)=N1 | 98 | 99 | 9
O=C(N[C@@H](CC1CCCCC1)C(=O)NC1CC1)c1ccc(O)c(-c2cccc(C(F)(F)F)c2)c1 | 99 | 47 | 0
CC(C)n1ncc2c(C(=O)N3CCCc4ccccc43)cc(-c3ccccc3)nc21 | 100 | 82 | 5
Cc1[nH]c(C)c(-c2ccc(-c3ccc(C#N)cc3)nc2)c(=O)c1Br | 97 | 87 | 5
CCOc1cc(C)ccc1N(C1CCN(CCCCNC(=O)c2ccc(-c3ccc(C(F)(F)F)cc3)cc2)CC1)S(=O)(=O)c1ccccc1 | 88 | 85 | 14
Cc1cc2c(NC(=O)NC3CCN(CCc4ccccc4Cl)CC3)cccc2cn1.Cl | 100 | 46 | 13
O=C(O)C(F)(F)F.c1ccc(CCNCc2ccc(-c3ccc(CNc4ccc5ncccc5c4)cc3)cc2)cc1 | 96 | 27 | 36
COCCCNc1sc(S(=O)(=O)c2ccccc2)nc1S(=O)(=O)c1ccc(C)cc1 | 84 | 44 | 7
CCn1c(-c2ccccc2)cc2nnc3ccccc3c21 | 92 | 87 | 34
Cc1cccc2nc(-c3ccc(-c4cccc(NC(=O)c5ccncc5)c4)cc3)[nH]c12 | 98 | 8 | 46
CC1CN(c2ccnc3ccc(Sc4ccc(Oc5ccccc5)cc4)cc23)CC(C)N1.Cl (stereo not drawn) | 100 | 99 | 33
O=C(Nc1ccc2c(c1)CCC2)c1cnc(N2CCN(c3ccncc3)CC2)c(Cl)c1.O=C(O)C(F)(F)F | 100 | 48 | 33
